# In the supplement of paper PMC12282887:
# ± gives the standard deviation of the averaged measurements.
# Key:
# Assay in all cases: promoter activity interaction Z-score (Lux/OD deviation from empty-vector control); higher = stronger promoter induction by the compound
# [1] = tested on: E. coli BW25113 acrABp lux reporter
# Outline: (§1)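 E. coli BW25113 (wild type or marA, soxS or rob deletion) carrying low-copy luxCDABE promoter reporters grew in 40 µl LB Lennox in 384-well plates at 37°C. Each compound was tested at four 1:2 dilutions in biological duplicates. OD600 and luminescence were read every 30 min for 12 h. Areas were taken over 0–8 h (wild type) or 1–9 h (mutants), and wells below 10% of median growth area were removed. The score is the Z-transformed residual of growth-normalised luminescence fitted against the empty-vector control.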
# [2] = tested on: E. coli BW25113 micFp lux reporter
# Outline: as §1
# [3] = tested on: E. coli BW25113 ompFp lux reporter
# Outline: as §1
# [4] = tested on: E. coli BW25113 robp lux reporter
# Outline: as §1
# [5] = tested on: E. coli BW25113 soxSp lux reporter
# Outline: as §1
# [6] = tested on: E. coli BW25113 tolCp lux reporter
# Outline: as §1
# [7] = 22.5 µg/ml, genetic background: wild type
# [8] = 22.5 µg/ml, genetic background: ΔmarA
# [9] = 22.5 µg/ml, genetic background: Δrob
# [10] = 22.5 µg/ml, genetic background: ΔsoxS
# [11] = 45 µg/ml, genetic background: wild type
# [12] = 45 µg/ml, genetic background: ΔmarA
# [13] = 45 µg/ml, genetic background: Δrob
# [14] = 45 µg/ml, genetic background: ΔsoxS
# [15] = 90.1 µg/ml, genetic background: wild type
# [16] = 90.1 µg/ml, genetic background: ΔmarA
# [17] = 90.1 µg/ml, genetic background: Δrob
# [18] = 90.1 µg/ml, genetic background: ΔsoxS
# [19] = 180.2 µg/ml, genetic background: wild type
# [20] = 180.2 µg/ml, genetic background: ΔmarA
# [21] = 180.2 µg/ml, genetic background: Δrob
# [22] = 180.2 µg/ml, genetic background: ΔsoxS
compound,measurement,setting,value
CC(=O)Oc1ccccc1C(=O)O [Acetylsalicylic acid],promoter activity interaction Z-score,[1]; [7],-0.0985 ± 0.4
same,promoter activity interaction Z-score,[1]; [8],-0.517 ± 0.098
same,promoter activity interaction Z-score,[1]; [9],-0.0077 ± 0.088
same,promoter activity interaction Z-score,[1]; [10],-0.0154 ± 0.64
same,promoter activity interaction Z-score,[1]; [11],-0.074 ± 0.32
same,promoter activity interaction Z-score,[1]; [12],0.0467 ± 0.55
same,promoter activity interaction Z-score,[1]; [13],0.166 ± 0.1
same,promoter activity interaction Z-score,[1]; [14],0.231 ± 0.27
same,promoter activity interaction Z-score,[1]; [15],-0.285 ± 0.52
same,promoter activity interaction Z-score,[1]; [16],-0.333 ± 1.1
same,promoter activity interaction Z-score,[1]; [17],-0.137 ± 0.07
same,promoter activity interaction Z-score,[1]; [18],0.467 ± 0.76
same,promoter activity interaction Z-score,[1]; [19],0.092 ± 0.075
same,promoter activity interaction Z-score,[1]; [20],-0.505 ± 0.22
same,promoter activity interaction Z-score,[1]; [21],0.377 ± 0.044
same,promoter activity interaction Z-score,[1]; [22],1.71 ± 1.2
same,promoter activity interaction Z-score,[2]; [7],0.2 ± 0.11
same,promoter activity interaction Z-score,[2]; [8],0.0379 ± 0.26
same,promoter activity interaction Z-score,[2]; [9],0.404 ± 0.28
same,promoter activity interaction Z-score,[2]; [10],0.0828 ± 0.038
same,promoter activity interaction Z-score,[2]; [11],0.294 ± 0.19
same,promoter activity interaction Z-score,[2]; [12],0.0785 ± 0.071
same,promoter activity interaction Z-score,[2]; [13],0.518 ± 0.31
same,promoter activity interaction Z-score,[2]; [14],0.285 ± 0.12
same,promoter activity interaction Z-score,[2]; [15],0.237 ± 0.08
same,promoter activity interaction Z-score,[2]; [16],0.0592 ± 0.067
same,promoter activity interaction Z-score,[2]; [17],1.19 ± 0.68
same,promoter activity interaction Z-score,[2]; [18],0.855 ± 0.27
same,promoter activity interaction Z-score,[2]; [19],1.38 ± 0.096
same,promoter activity interaction Z-score,[2]; [20],0.189 ± 0.12
same,promoter activity interaction Z-score,[2]; [21],2.72 ± 0.048
same,promoter activity interaction Z-score,[2]; [22],2.65 ± 0.019
same,promoter activity interaction Z-score,[3]; [7],0.15 ± 0.52
same,promoter activity interaction Z-score,[3]; [8],-0.0334 ± 0.0097
same,promoter activity interaction Z-score,[3]; [9],-0.332 ± 0.11
same,promoter activity interaction Z-score,[3]; [10],-0.533 ± 0.19
same,promoter activity interaction Z-score,[3]; [11],0.0711 ± 0.62
same,promoter activity interaction Z-score,[3]; [12],-0.0561 ± 0.37
same,promoter activity interaction Z-score,[3]; [13],-0.229 ± 0.49
same,promoter activity interaction Z-score,[3]; [14],-0.162 ± 0.16
same,promoter activity interaction Z-score,[3]; [15],-0.597 ± 0.69
same,promoter activity interaction Z-score,[3]; [16],-0.411 ± 0.14
same,promoter activity interaction Z-score,[3]; [17],-0.956 ± 0.38
same,promoter activity interaction Z-score,[3]; [18],0.0662 ± 0.72
same,promoter activity interaction Z-score,[3]; [19],-0.594 ± 0.36
same,promoter activity interaction Z-score,[3]; [20],-0.771 ± 0.14
same,promoter activity interaction Z-score,[3]; [21],-0.628 ± 0.52
same,promoter activity interaction Z-score,[3]; [22],-0.165 ± 0.36
same,promoter activity interaction Z-score,[4]; [7],0.17 ± 0.36
same,promoter activity interaction Z-score,[4]; [8],-0.635 ± 0.24
same,promoter activity interaction Z-score,[4]; [9],0.299 ± 0.26
same,promoter activity interaction Z-score,[4]; [10],-0.394 ± 1.1
same,promoter activity interaction Z-score,[4]; [11],0.406 ± 0.86
same,promoter activity interaction Z-score,[4]; [12],0.328 ± 0.074
same,promoter activity interaction Z-score,[4]; [13],0.109 ± 1.1
same,promoter activity interaction Z-score,[4]; [14],0.454 ± 0.65
same,promoter activity interaction Z-score,[4]; [15],-0.235 ± 0.3
same,promoter activity interaction Z-score,[4]; [16],0.332 ± 0.19
same,promoter activity interaction Z-score,[4]; [17],-0.142 ± 0.65
same,promoter activity interaction Z-score,[4]; [18],0.2 ± 0.77
same,promoter activity interaction Z-score,[4]; [19],-0.797 ± 0.23
same,promoter activity interaction Z-score,[4]; [20],-0.595 ± 0.25
same,promoter activity interaction Z-score,[4]; [21],-0.635 ± 0.52
same,promoter activity interaction Z-score,[4]; [22],-0.507 ± 0.57
same,promoter activity interaction Z-score,[5]; [7],0.245 ± 0.03
same,promoter activity interaction Z-score,[5]; [8],0.396 ± 0.012
same,promoter activity interaction Z-score,[5]; [9],0.336 ± 0.03
same,promoter activity interaction Z-score,[5]; [10],0.386 ± 0.52
same,promoter activity interaction Z-score,[5]; [11],0.214 ± 0.2
same,promoter activity interaction Z-score,[5]; [12],0.405 ± 0.076
same,promoter activity interaction Z-score,[5]; [13],0.388 ± 0.19
same,promoter activity interaction Z-score,[5]; [14],0.494 ± 0.84
same,promoter activity interaction Z-score,[5]; [15],0.119 ± 0.042
same,promoter activity interaction Z-score,[5]; [16],0.218 ± 0.23
same,promoter activity interaction Z-score,[5]; [17],0.406 ± 0.2
same,promoter activity interaction Z-score,[5]; [18],0.157 ± 0.64
same,promoter activity interaction Z-score,[5]; [19],0.054 ± 0.12
same,promoter activity interaction Z-score,[5]; [20],0.327 ± 0.073
same,promoter activity interaction Z-score,[5]; [21],0.525 ± 0.097
same,promoter activity interaction Z-score,[5]; [22],0.502 ± 1.1
same,promoter activity interaction Z-score,[6]; [7],0.458 ± 0.6
same,promoter activity interaction Z-score,[6]; [8],-1.26 ± 1.6
same,promoter activity interaction Z-score,[6]; [9],-0.642 ± 0.11
same,promoter activity interaction Z-score,[6]; [10],0.238 ± 0.11
same,promoter activity interaction Z-score,[6]; [11],0.0937 ± 0.17
same,promoter activity interaction Z-score,[6]; [12],0.783 ± 0.48
same,promoter activity interaction Z-score,[6]; [13],0.602 ± 0.1
same,promoter activity interaction Z-score,[6]; [14],0.898 ± 0.65
same,promoter activity interaction Z-score,[6]; [15],0.202 ± 0.78
same,promoter activity interaction Z-score,[6]; [16],1.21 ± 0.39
same,promoter activity interaction Z-score,[6]; [17],1.08 ± 0.51
same,promoter activity interaction Z-score,[6]; [18],1.29 ± 0.033
same,promoter activity interaction Z-score,[6]; [19],-0.456 ± 0.15
same,promoter activity interaction Z-score,[6]; [20],-0.659 ± 0.06
same,promoter activity interaction Z-score,[6]; [21],1.91 ± 0.78
same,promoter activity interaction Z-score,[6]; [22],2.01 ± 0.4
